# Results reported in PubChem BioAssay (Tox21).
# Where “and” joins values, the source holds several entries; their conditions need not be identical. Identical values can stand only once. Inconclusive results are not listed. Entries that show only a call come without a potency. Some structures have more than one record in an assay (separate samples or runs), and their calls can disagree. Calls of active or inactive are those of the source. The call rests on the fitted dose curve.
# Assays:
# [1] = target: Acetylcholinesterase (Homo sapiens) (UniProt P22303); test: Acetylcholinesterase (AChE) small molecule antagonists: colormetric cell-based qHTS assay (AID 1347395); conditions: SH-SY5Y cells AChE activity, colorimetric (Ellman); series mostly up to 115 µM; further: nearly all actives have a fitted effect of over 30% in size
# Method in brief: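 Quantitative HTS in attached SH-SY5Y cells: 30 min compound exposure, then 90 min with acetylthiocholine and DTNB at 37 C; colour from thiocholine reports AChE activity.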
# [2] = target: Acetylcholinesterase (Homo sapiens) (UniProt P22303); test: Acetylcholinesterase (AChE) small molecule antagonists: enzyme-based qHTS assay (AID 1347397); conditions: Potency: AChE enzyme activity inhibition; outcome: AChE enzyme activity inhibition; series mostly up to 115 µM; further: nearly all actives have a fitted effect of over 55% in size
# Method in brief: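 Colorimetric DTNB readout of acetylthiocholine hydrolysis, 10 min at room temperature, after 30 min room-temperature exposure of 50 mU/mL recombinant human enzyme to compound; DMSO vehicle control.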
# [3] = target: Acetylcholinesterase (Homo sapiens) (UniProt P22303); test: Acetylcholinesterase (AChE) small molecule antagonists: fluorescence cell-based qHTS assay (AID 1347398); conditions: SH-SY5Y cells; Potency: AChE activity; outcome: AChE activity; series mostly up to 115 µM; further: nearly all actives have a fitted effect of over 50% in size
# Method in brief: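 Cellular AChE activity read as thiocholine from acetylthiocholine hydrolysis, detected by Thiolite Green fluorescence at 490/520 nm after 40 min at room temperature. Compounds were pre-incubated 30 min at 37 C on adherent SH-SY5Y cells.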
# [4] = target: Acetylcholinesterase (Homo sapiens) (UniProt P22303); test: Acetylcholinesterase (AChE) small molecule antagonists: enzyme-based qHTS assay with human liver microsomes (AID 1347399); conditions: Potency: qHTS inhibition; outcome: qHTS inhibition; series mostly up to 115 µM; further: nearly all actives have a fitted effect of over 60% in size
# Method in brief: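 Recombinant human AChE (50 mU/mL in the enzyme mix) and human liver microsomes (0.25 mg/mL final) were preincubated with compound and NADPH (0.25 mg/mL final) for 30 min at 37 C. Acetylthiocholine/DTNB was then added; thiocholine was read colorimetrically after 10 min at room temperature.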
# Potency means the concentration at half of the fitted maximal effect.
# Chain of Acetylcholinesterase (Homo sapiens) (P22303 whole entry, looked up): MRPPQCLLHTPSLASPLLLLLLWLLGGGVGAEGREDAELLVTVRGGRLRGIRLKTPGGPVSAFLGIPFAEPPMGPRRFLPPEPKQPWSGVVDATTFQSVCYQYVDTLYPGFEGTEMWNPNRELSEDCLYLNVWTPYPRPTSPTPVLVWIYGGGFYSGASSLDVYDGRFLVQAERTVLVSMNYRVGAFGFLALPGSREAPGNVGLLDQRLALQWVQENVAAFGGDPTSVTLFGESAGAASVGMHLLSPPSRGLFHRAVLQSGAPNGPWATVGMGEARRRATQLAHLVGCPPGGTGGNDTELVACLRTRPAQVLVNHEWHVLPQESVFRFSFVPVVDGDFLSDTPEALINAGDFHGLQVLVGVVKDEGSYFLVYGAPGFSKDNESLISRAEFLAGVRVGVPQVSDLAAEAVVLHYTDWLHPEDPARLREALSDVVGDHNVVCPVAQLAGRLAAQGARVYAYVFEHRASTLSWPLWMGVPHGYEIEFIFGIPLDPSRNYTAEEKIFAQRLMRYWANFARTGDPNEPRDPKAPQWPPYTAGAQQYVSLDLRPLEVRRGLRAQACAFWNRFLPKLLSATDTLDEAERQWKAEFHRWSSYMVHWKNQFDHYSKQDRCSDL
SMILES,Potency [1],Potency [2],Potency [3],Potency [4],outcome [1],outcome [2],outcome [3],outcome [4]
O=C(O)c1snc(Cl)c1Cl,inactive,inactive,inactive,inactive,–,–,–,–
C=Cc1ccc(C(C)(C)C)cc1,inactive,inactive,inactive,inactive,–,–,–,–
C=COCC(C)C,inactive,inactive,inactive,inactive,–,–,–,–
NC(=S)NNC(N)=S,inactive,inactive,inactive,inactive,–,–,–,–
CN(C)Cc1cc(CN(C)C)c(O)c(CN(C)C)c1,inactive,inactive,inactive,inactive,–,–,–,–
CCS(=O)(=O)c1ccc(OC)c(C(=O)OC)c1,inactive,inactive,inactive,inactive,–,–,–,–
Cc1cc(O)cc(C)c1Cl,inactive,inactive,inactive,inactive,–,–,–,–
CCOc1ccc(OCC)c(Cl)c1,inactive,inactive,inactive,inactive,–,–,–,–
COC(CC(C)CCCC(C)(C)O)OC (stereo not given),inactive,inactive,inactive,inactive,–,–,–,–
CCCCCCCCCCCCCCCC(=O)O,inactive,inactive,inactive,inactive,–,–,–,–
Clc1ccc(C(c2ccccc2Cl)C(Cl)Cl)cc1 (stereo not given),inactive,inactive,inactive,inactive,–,–,–,–
NCCN,–,–,–,–,inactive,inactive,inactive,inactive
C=C(C)C(=O)OCC1CCCO1 (stereo not given),inactive,inactive,inactive,inactive,–,–,–,–
Cc1cccc(C)c1NC(=O)CC12CCCN1CCC2,inactive,inactive,inactive,inactive,–,–,–,–
CC(=O)/C=C/C1C(C)=CCCC1(C)C (stereo not given),inactive,inactive,inactive,inactive,–,–,–,–
Cc1cccc(C)c1NC(=O)CN1CCCC1,inactive,inactive,inactive,inactive,–,–,–,–
Cc1ccc(S(=O)(=O)NC(=O)NC2CCCCC2)cc1,inactive,inactive,inactive,inactive,–,–,–,–
N#CCCN(CCO)CCO,inactive,inactive,inactive,inactive,–,–,–,–
CCC(C)(CCCC(C)C)OC(C)=O (stereo not given),inactive,inactive,inactive,inactive,–,–,–,–
O=S(=O)(Oc1ccc(Cl)cc1Cl)c1ccccc1,inactive,inactive,inactive,inactive,–,–,–,–

SMILES,Potency [1],Potency [2],Potency [3],Potency [4],outcome [1],outcome [2],outcome [3],outcome [4]
CC(=O)CCC(C)C,inactive,inactive,inactive,inactive,–,–,–,–
Cc1ccc2nc(-c3ccc(N)cc3)sc2c1S(=O)(=O)O,inactive,inactive,inactive,inactive,–,–,–,–
CCCCC(CC)COC(=O)/C=C\C(=O)OCC(CC)CCCC (stereo not given),inactive,inactive,inactive,inactive,–,–,–,–
OCCOc1cccc(OCCO)c1,inactive,inactive,inactive,inactive,–,–,–,–
O=c1[nH]c(=O)n([C@H]2C[C@H](O)[C@@H](CO)O2)cc1F,inactive,inactive,inactive,inactive,–,–,–,–
CCCCCCCCCCCc1ccccc1,inactive,inactive,inactive,inactive,–,–,–,–
COc1c2ccoc2cc2oc(=O)ccc12,inactive,inactive,inactive,inactive,–,–,–,–
O=C1CCCc2ccccc21,inactive,inactive,inactive,inactive,–,–,–,–
O=C(O)CCC(=O)c1ccc(-c2ccccc2)cc1,inactive,inactive,inactive,inactive,–,–,–,–
COc1ccccc1O,inactive,inactive,inactive,inactive,–,–,–,–
COc1ccc(N)c(OC)c1,inactive,inactive,inactive,inactive,–,–,–,–
CCOC(=O)NNc1ccc(N(CC)CC(C)O)nn1 (stereo not given),inactive,inactive,inactive,inactive,–,–,–,–
Cc1cccc(C(=O)O)c1[N+](=O)[O-],inactive,inactive,inactive,inactive,–,–,–,–
c1ccc2[nH]cnc2c1,inactive,inactive,inactive,inactive,–,–,–,–
CCCCCC/C=C/C=O,inactive,inactive,inactive,inactive,–,–,–,–
C=C(C)C1CCC(C)CC1O (stereo not given),inactive,inactive,inactive,inactive,–,–,–,–
CC(C)(C)c1cc(CCC(=O)OCC(COC(=O)CCc2cc(C(C)(C)C)c(O)c(C(C)(C)C)c2)(COC(=O)CCc2cc(C(C)(C)C)c(O)c(C(C)(C)C)c2)COC(=O)CCc2cc(C(C)(C)C)c(O)c(C(C)(C)C)c2)cc(C(C)(C)C)c1O,inactive,inactive,inactive,inactive,–,–,–,–
CCOC(=O)c1ccc(OCCN2C[C@H](O)[C@@H](O)[C@H](O)[C@H]2CO)cc1,inactive,inactive,inactive,inactive,–,–,–,–
COc1cc(/C=C/C(=O)CC(=O)/C=C/c2ccc(O)c(OC)c2)ccc1O,inactive,inactive,inactive,inactive,–,–,–,–
N#Cc1cc2ccccc2c2ccccc12,inactive,inactive,inactive,inactive,–,–,–,–

SMILES,Potency [1],Potency [2],Potency [3],Potency [4],outcome [1],outcome [2],outcome [3],outcome [4]
O=[N+]([O-])c1cc[n+]([O-])cc1,inactive,inactive,inactive,inactive,–,–,–,–
CCC(C(=O)NC(=O)NC(C)=O)c1ccccc1 (stereo not given),inactive,inactive,inactive,inactive,–,–,–,–
CC(CC=O)c1ccccc1 (stereo not given),inactive,inactive,inactive,inactive,–,–,–,–
CC(C)(C)[C@@H](O)[C@@H](Cc1ccc(Cl)cc1)n1cncn1,inactive and 71 µM (active),inactive,inactive,inactive,–,–,–,–
COC(=O)c1ccc(C)cc1C1=NC(C)(C(C)C)C(=O)N1 (stereo not given),inactive,inactive,inactive,inactive,–,–,–,–
C[Si](C)(C)N[Si](C)(C)C,inactive,3.96 µM (active) and inactive,1.98 µM (active) and inactive,19.8 µM (active) and inactive,–,–,–,–
CCOC(=O)C1=C[C@]2(CC)CCCN3CCc4c(n1c1ccccc41)[C@@H]32,inactive,inactive,inactive,inactive,–,–,–,–
CC(C)COC(=O)c1ccccc1,inactive,inactive,inactive,inactive,–,–,–,–
O=C(O)Cc1c[nH]c2ccccc12,inactive,inactive,inactive,inactive,–,–,–,–
CCCCCCCCCCCCCOS(=O)(=O)O,inactive,inactive,inactive,inactive,–,–,–,–
COC(=O)c1ccc(O)cc1,inactive,inactive,inactive,inactive,–,–,–,–
C#CC(O)CCC (stereo not given),inactive,inactive,inactive,inactive,–,–,–,–
CCOc1nc(F)cc2nc(S(=O)(=O)Nc3c(Cl)cccc3C(=O)OC)nn12,inactive,inactive,inactive,inactive,–,–,–,–
O=C(Nc1ccccc1)c1cc(Cl)ccc1O,inactive,inactive,inactive,inactive,–,–,–,–
CC(C)c1ccc2sc3ccccc3c(=O)c2c1,inactive,inactive,inactive,inactive,–,–,–,–
Cc1cc2c(cc1S(N)(=O)=O)S(=O)(=O)CCC2,17.4 µM (active),inactive,inactive,inactive,–,–,–,–
CC(C)(C)c1ccc(O)c(C(C)(C)C)c1,inactive,inactive,inactive,inactive,–,–,–,–
CC(=O)C1(C)CC2=C(CCCC2(C)C)CC1C (stereo not given),inactive,inactive,inactive,inactive,–,–,–,–
CCO/C([O-])=N/c1c[n+](N2CCOCC2)no1,inactive,inactive,inactive,inactive,–,–,–,–
CCCCC(=O)N(C)C,inactive,inactive,inactive,inactive,–,–,–,–
